Data as given in PubChem BioAssay (Tox21).
A number with no mark means an inactive call. A call without a number means that no potency is given here. Active and inactive are the calls of the source. Unless noted, calls follow the shape of the dose curve; as a rule, active = well fitted curve in the direction sought with a large enough effect in the repeat runs; inconclusive = weak or mixed curves; inactive = no such curve, though single readings can be large; an effect the other way counts as inactive or inconclusive.

How the values were obtained:
[1] = qHTS assay to identify small molecule antagonists of the glucocorticoid receptor (GR) signaling pathway - cell viability counter screen (AID 720693); also: nearly all actives have a fitted effect of over 55% in size
[2] = qHTS assay for identifying genotoxic compounds that show differential cytotoxicity against isogenic chicken DT40 cell lines with known DNA damage response pathways - wild type cell line (AID 743012); also: nearly all actives have a fitted effect of over 60% in size; also: potency is read from the fitted curve at half-maximal effect
How it was run: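 Luminescent ATP viability signal (CellTiter-Glo, 30 min RT) recorded after wild type DT40 cells were incubated with compounds for 40 h at 37 C/5% CO2.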

[3] = qHTS assay for identifying genotoxic compounds that show differential cytotoxicity against isogenic chicken DT40 cell lines with known DNA damage response pathways - Rev3 mutant cell line (AID 743014); also: nearly all actives have a fitted effect of over 55% in size; also: potency is read from the fitted curve at half-maximal effect
[4] = qHTS assay for identifying genotoxic compounds that show differential cytotoxicity against isogenic chicken DT40 cell lines with known DNA damage response pathways - Rad54/Ku70 mutant cell line (AID 743015); also: nearly all actives have a fitted effect of over 60% in size; also: potency is read from the fitted curve at half-maximal effect
[5] = qHTS assay to identify small molecule antagonists of the androgen receptor (AR) signaling pathway - cell viability counter screen (AID 743033; also: nearly all actives have a fitted effect of over 45% in size)
[6] = qHTS assay to identify small molecule antagonists of the thyroid receptor (TR) signaling pathway - cell viability counter screen (AID 743064); also: nearly all actives have a fitted effect of over 50% in size
How it was run: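 Rat GH3 pituitary tumor cells stably expressing two TR response elements driving luciferase were plated, rested 4 h, then dosed with library compounds and T3 (1 nM final). After 23.5 h at 37 °C, CellTiter-Fluor was added for 30 min and fluorescence recorded.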

[7] = qHTS assay to identify small molecule antagonists of the thyroid receptor (TR) signaling pathway (AID 743065); also: nearly all actives have a fitted effect of over 55% in size; also: potency is read from the fitted curve at half-maximal effect
How it was run: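 Antagonism measured as loss of luciferase signal in GH3 cells stably carrying a TRE-luciferase reporter, co-treated with compound and T3 (1 nM final) for 23.5 h at 37 C. Viability was read in the same well by CellTiter-Fluor.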

[8] = test system: thyroid hormone receptor (rat, GH3 cells); assay: qHTS assay to identify small molecule agonists of the thyroid receptor (TR) signaling pathway (AID 743066; calls by dose curve)
[9] = qHTS assay to identify small molecule antagonists of the estrogen receptor alpha (ER-alpha) signaling pathway - cell viability counter screen (AID 743074; calls by dose curve;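 also: HEK293 cells carrying ER-alpha-UAS-bla reporter stimulated with 17beta-estradiol; nearly all actives have a fitted effect of over 45% in size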)
[10] = qHTS assay to identify small molecule antagonists of the estrogen receptor alpha (ER-alpha) signaling pathway using the BG1 cell line - cell viability counter screen (AID 743081);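 also: compound given together with 17beta-estradiol as the ER stimulus; nearly all actives have a fitted effect of over 45% in size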
[11] = qHTS assay to identify small molecule antagonists of the androgen receptor (AR) signaling pathway using the MDA cell line - cell viability counter screen (AID 743041; also: nearly all actives have a fitted effect of over 45% in size)
How it was run: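 Viability read by CellTiter-Fluor fluorescence in the same wells as the antagonist screen, added after 15.5 h of a 16 h, 37C exposure. Human breast carcinoma MDA-kb2 AR-luc cells, compounds co-dosed with agonist R1881.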

Aromatase (Homo sapiens) = Aromatase (Homo sapiens) (UniProt P11511); assay: qHTS assay to identify aromatase inhibitors (AID 743083); also: nearly all actives have a fitted effect of over 55% in size; also: potency is read from the fitted curve at half-maximal effect
Aromatase (Homo sapiens), sequence (P11511 whole entry, looked up): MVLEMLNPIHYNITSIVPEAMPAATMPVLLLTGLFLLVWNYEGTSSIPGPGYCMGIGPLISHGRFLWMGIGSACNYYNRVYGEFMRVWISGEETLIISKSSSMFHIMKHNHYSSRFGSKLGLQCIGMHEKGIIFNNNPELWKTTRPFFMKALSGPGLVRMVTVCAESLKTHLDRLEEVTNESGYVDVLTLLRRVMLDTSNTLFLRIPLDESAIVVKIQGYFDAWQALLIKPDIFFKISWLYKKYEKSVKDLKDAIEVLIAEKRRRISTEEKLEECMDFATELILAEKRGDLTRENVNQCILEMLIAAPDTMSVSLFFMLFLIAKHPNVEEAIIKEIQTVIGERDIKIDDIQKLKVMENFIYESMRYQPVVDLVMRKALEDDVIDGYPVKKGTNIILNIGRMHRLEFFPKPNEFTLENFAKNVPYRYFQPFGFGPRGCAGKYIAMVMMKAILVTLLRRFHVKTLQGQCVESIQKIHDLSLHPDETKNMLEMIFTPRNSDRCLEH

[12] = qHTS assay to identify aromatase inhibitors - cell viability counter screen (AID 743084); also: potency is read from the fitted curve at half-maximal effect
[13] = biological target: Estrogen receptor (Homo sapiens) (UniProt P03372); assay: qHTS assay to identify small molecule antagonists of the estrogen receptor alpha (ER-alpha) signaling pathway (AID 743069; active = well fitted curve in the direction sought with a large enough effect in the signal ratio in the repeat runs, not every such curve was filed as active; inconclusive = weak or mixed curves, or effect the other way; inactive = no such curve, though single readings can be large or run the other way; the % refers to the signal ratio)
Estrogen receptor (Homo sapiens), sequence (P03372 whole entry, looked up): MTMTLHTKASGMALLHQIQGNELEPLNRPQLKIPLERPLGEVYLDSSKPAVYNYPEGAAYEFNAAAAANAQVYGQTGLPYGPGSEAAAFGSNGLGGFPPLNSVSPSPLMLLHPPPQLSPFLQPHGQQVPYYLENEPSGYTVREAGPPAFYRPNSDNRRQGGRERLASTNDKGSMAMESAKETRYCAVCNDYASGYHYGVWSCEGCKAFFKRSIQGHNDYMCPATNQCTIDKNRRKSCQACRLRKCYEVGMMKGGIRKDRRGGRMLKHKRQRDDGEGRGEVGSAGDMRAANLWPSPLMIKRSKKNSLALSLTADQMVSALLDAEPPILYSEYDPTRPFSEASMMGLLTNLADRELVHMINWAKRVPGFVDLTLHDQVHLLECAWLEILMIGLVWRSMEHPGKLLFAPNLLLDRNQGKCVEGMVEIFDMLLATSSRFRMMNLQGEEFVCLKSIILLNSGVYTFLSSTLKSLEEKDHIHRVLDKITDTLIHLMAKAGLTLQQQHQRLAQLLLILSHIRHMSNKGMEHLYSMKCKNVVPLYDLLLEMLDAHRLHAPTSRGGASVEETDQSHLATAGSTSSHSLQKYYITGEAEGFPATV
How it was run: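 Antagonist mode: compounds in DMSO were co-added with 17beta-estradiol to ER-alpha-bla HEK293 cells (2% charcoal-stripped serum) and left 18 h at 37C. Reporter inhibition was measured as FRET fluorescence after 2 h LiveBLAzer substrate at room temperature.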

[14] = biological target: Estrogen receptor (Homo sapiens) (UniProt P03372); assay: qHTS assay to identify small molecule agonists of the estrogen receptor alpha (ER-alpha) signaling pathway (AID 743075; calls by dose curve;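 also: HEK293 GripTite cells with ER-alpha and UAS-driven beta-lactamase reporter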; also: potency is read from the fitted curve at half-maximal effect)
[15] = biological target: Estrogen receptor (Homo sapiens) (UniProt P03372); assay: qHTS assay to identify small molecule agonists of the estrogen receptor alpha (ER-alpha) signaling pathway using the BG1 cell line (AID 743079); settings: BG1Luc4E2 cells, ERE-luciferase agonist, 22 h; also: nearly all actives have a fitted effect of over 20% in size; also: potency is read from the fitted curve at half-maximal effect
[16] = qHTS assay to identify small molecule antagonists of the estrogen receptor alpha (ER-alpha) signaling pathway using the BG1 cell line (AID 743080; calls by dose curve;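 also: BG1 cells stimulated with 17beta-estradiol alongside compound; nearly all actives have a fitted effect of over 25% in size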)
How it was run: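 BG1Luc4E2, endogenous ER-alpha, 4xERE-luc; 5 d charcoal-stripped FBS, phenol red free; 24 h plating; cpd + 17beta-estradiol 21.5 h, 37 C/5% CO2; CellTiter-Fluor viability 30 min, then ONE-Glo luciferase 30 min RT.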

CCOC(=O)COc1ccc(Cl)cc1Cl
Potency [1]: inactive | Potency [2]: inactive | Potency [3]: inactive | Potency [4]: inactive | Potency [5]: inactive | Potency [6]: inactive | Potency [7]: inactive | Potency [8]: inactive | Potency [9]: inactive | Potency [10]: inactive

O=C1CCCCC1Cl (centres undefined)
Potency [1]: inactive | Potency [2]: inactive | Potency [3]: inactive | Potency [4]: inactive | Potency [5]: inactive | Potency [11]: inactive | Potency [6]: inactive | Potency [7]: inactive | Potency [8]: inactive | Potency [10]: inactive | Potency (Aromatase (Homo sapiens)): inactive | Potency [12]: inactive

O=c1[nH]c2ccccc2o1
Potency [1]: inactive | Potency [2]: inactive | Potency [3]: inactive | Potency [4]: inactive | Potency [5]: inactive | Potency [11]: inactive | Potency [6]: inactive | Potency [7]: inactive | Potency [8]: inactive | Potency [9]: inactive | Potency [10]: inactive | Potency (Aromatase (Homo sapiens)): inactive | Potency [12]: inactive

C#CC(C)(C)O
Potency [1]: inactive | Potency [2]: inactive | Potency [3]: inactive | Potency [4]: inactive | Potency [5]: inactive | Potency [6]: inactive | Potency [7]: inactive | Potency [8]: inactive | Potency [10]: inactive | Potency (Aromatase (Homo sapiens)): inactive | Potency [12]: inactive

CCOC(=O)C(SP(=S)(OC)OC)c1ccccc1 (centres undefined)
Potency [1]: inactive | Potency [2]: inactive | Potency [3]: inactive | Potency [4]: inactive | Potency [5]: inactive | Potency [11]: inactive | Potency [6]: inactive | Potency [7]: inactive | Potency [8]: inactive | Potency [9]: inactive | Potency [10]: inactive | Potency (Aromatase (Homo sapiens)): inactive | Potency [12]: inactive

C=C(Cl)CSC(=S)N(CC)CC
Potency [1]: inactive | Potency [2]: 33.5 µM (active) | Potency [3]: 66.8 µM (active) | Potency [4]: 53 µM (active) | Potency [5]: inactive | Potency [11]: inactive | Potency [8]: inactive | Potency [9]: inactive | Potency [10]: inactive | Potency (Aromatase (Homo sapiens)): 26.6 µM (active) | Potency [12]: 18.8 µM (active)

CON(C)C(=O)Nc1ccc(Br)cc1
Potency [1]: inactive | Potency [2]: inactive | Potency [3]: inactive | Potency [4]: inactive | Potency [5]: inactive | Potency [11]: inactive | Potency [6]: inactive | Potency [7]: inactive | Potency [8]: inactive | Potency [9]: inactive | Potency [10]: inactive | Potency (Aromatase (Homo sapiens)): inactive | Potency [12]: inactive

CCc1cc(OC)c(C[C@H](C)N)cc1OC
Potency [1]: inactive | Potency [2]: 63.7 µM (active) | Potency [3]: 71.5 µM (active) | Potency [4]: 63.7 µM (active) | Potency [5]: inactive | Potency [7]: 31.9 µM (active) | Potency [8]: inactive | Potency [9]: inactive | Potency (Aromatase (Homo sapiens)): inactive | Potency [12]: inactive

Oc1ccc(Cc2ccc(O)cc2)cc1
Potency [1]: inactive | Potency [2]: inactive | Potency [3]: inactive | Potency [4]: inactive | Potency [5]: inactive | Potency [11]: inactive | Potency [6]: inactive | Potency [7]: inactive | Potency [13]: inactive | Potency [9]: inactive | Potency [14]: 15.6 µM [inconclusive] (active) | Potency [15]: 2.45 µM (active) | Potency [16]: inactive | Potency [10]: inactive | Potency (Aromatase (Homo sapiens)): inactive | Potency [12]: inactive

CCCCCCC1CCOC1=O (centres undefined)
Potency [1]: inactive | Potency [2]: inactive | Potency [3]: inactive | Potency [4]: inactive | Potency [5]: inactive | Potency [6]: inactive | Potency [7]: inactive | Potency [8]: inactive | Potency [9]: inactive | Potency [10]: inactive | Potency (Aromatase (Homo sapiens)): inactive | Potency [12]: inactive

CN1C(=O)COc2c(C(=O)NC3CN4CCC3CC4)cc(Cl)cc21 (centres undefined)
Potency [1]: inactive | Potency [2]: inactive | Potency [3]: inactive | Potency [4]: inactive | Potency [5]: inactive | Potency [8]: inactive | Potency [13]: inactive | Potency [9]: inactive | Potency [14]: inactive | activation ([15]; at 70.3 µM (top of the series)): 18.3% | Potency [16]: inactive | Potency (Aromatase (Homo sapiens)): inactive | Potency [12]: inactive

Cc1cccc2sc3nncn3c12
Potency [1]: inactive | Potency [2]: inactive | Potency [3]: inactive | Potency [4]: inactive | Potency [5]: inactive | Potency [6]: inactive | Potency [7]: inactive | Potency [8]: inactive | Potency [13]: inactive | Potency [9]: inactive | Potency [14]: inactive | activation ([15]; at 70.3 µM (top of the series)): 13.8% | Potency [16]: inactive | Potency [10]: inactive | Potency (Aromatase (Homo sapiens)): inactive | Potency [12]: inactive

Oc1ccc2c3c1O[C@H]1[C@@H](O)C=C[C@H]4[C@@H](C2)NCC[C@@]341
Potency [1]: inactive | Potency [2]: inactive | Potency [3]: inactive | Potency [4]: inactive | Potency [5]: inactive | Potency [6]: inactive | Potency [7]: inactive | Potency [8]: inactive | Potency [9]: inactive | Potency (Aromatase (Homo sapiens)): inactive | Potency [12]: inactive

COc1cc(CC(C)N)cc(OC)c1OC (centres undefined)
Potency [1]: inactive | Potency [2]: inactive | Potency [3]: inactive | Potency [4]: inactive | Potency [5]: inactive | Potency [6]: inactive | Potency [7]: inactive | Potency [8]: inactive | Potency [14]: inactive | activation ([15]; at 95 µM (top of the series)): -7.73% | Potency [16]: inactive | Potency (Aromatase (Homo sapiens)): inactive | Potency [12]: inactive

C=CCCC#N
Potency [1]: inactive | Potency [2]: inactive | Potency [3]: inactive | Potency [4]: inactive | Potency [5]: inactive | Potency [6]: inactive | Potency [7]: inactive | Potency [8]: inactive | Potency [9]: inactive | Potency [14]: inactive | activation ([15]; at 70.3 µM (top of the series)): -1.77% | Potency [16]: inactive | Potency [10]: inactive | Potency (Aromatase (Homo sapiens)): inactive | Potency [12]: inactive

O=C(Cl)CCl
Potency [1]: inactive | Potency [2]: inactive | Potency [3]: inactive | Potency [4]: inactive | Potency [5]: inactive | Potency [6]: inactive | Potency [7]: inactive | Potency [8]: inactive | Potency [13]: inactive | Potency [9]: inactive | Potency [14]: inactive | activation ([15]; at 95 µM (top of the series)): 0.754% | Potency [16]: inactive | Potency [10]: inactive | Potency (Aromatase (Homo sapiens)): inactive | Potency [12]: inactive

Cc1ccc(Cl)c(O)c1
Potency [1]: inactive | Potency [2]: inactive | Potency [3]: inactive | Potency [4]: inactive | Potency [5]: inactive | Potency [6]: inactive | Potency [7]: inactive | Potency [8]: inactive | Potency [13]: inactive | Potency [9]: inactive | Potency [14]: inactive | activation ([15]; at 70.3 µM (top of the series)): 9.43% | Potency [16]: inactive | Potency [10]: inactive | Potency (Aromatase (Homo sapiens)): inactive | Potency [12]: inactive

CC(C)[C@]12CC(=O)[C@H](C)[C@H]1C2
Potency [1]: inactive | Potency [2]: inactive | Potency [3]: inactive | Potency [4]: inactive | Potency [5]: inactive | Potency [11]: inactive | Potency [6]: inactive | Potency [7]: inactive | Potency [8]: inactive | Potency [9]: inactive | Potency [10]: inactive | Potency (Aromatase (Homo sapiens)): inactive | Potency [12]: inactive

Brc1c(Br)c(Br)c(Br)c(Br)c1Br
viability change, negative = cytotoxic [1]: -0.032% [at 7.04 µM] | activity change, negative = cytotoxicity [2]: -12.6% [at 8.52 µM] | activity, negative = cytotoxicity [3]: 4.56% [at 8.53 µM] | activity change, negative = cytotoxicity [4]: 8.63% [at 8.55 µM] | activity change, negative = cytotoxicity [5]: -0.0996% [at 7.04 µM] | viability change, negative = cytotoxic [11]: 1.47% [at 8.47 µM] | activity, negative = inhibition [7]: 36% [at 8.44 µM] | activation [8]: -0.0085% [at 8.08 µM] | activity, negative = cytotoxicity [9]: -1.91% [at 6.72 µM] | activation [14]: 2.61% [at 6.71 µM] | activation ([15]; at 8.47 µM (top of the series)): 1.05% | activity change, negative = inhibition [16]: 17.5% [at 8.47 µM] | activity change, negative = cytotoxicity [10]: 9.59% [at 8.47 µM] | activity, negative = inhibition (Aromatase (Homo sapiens)): 14.6% [at 8.47 µM] | activity change, negative = cytotoxicity [12]: -1.05% [at 8.47 µM]
